Data as given in PubChem BioAssay (EPA / NIEHS).
“And” between values parts separate entries of the source, which are not always exact repeats. Equal values may be shown once. Records with an inconclusive call do not appear. Some structures have more than one record in an assay (separate samples or runs), and their calls can disagree. The source made the active and inactive calls. How the source made its calls, unless noted: active means hit-call score of the fitted dose curve at least 0.9, where 1 is the maximum; inactive means score below 0.9.

Tests used:
[1] = UKN5_HCS_SBAD2_cell_viability: Viability Assessment in the University of Konstanz (UKN) Leist Lab Neurite Outgrowth Assay in human iPSC-derived immature Dorsal Root Ganglia Neurons (UKN5) (AID 2284056)
In short: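 iPSC-derived immature peripheral neurons (SBAD2) seeded on Matrigel with CHIR99021, SU5402 and DAPT, dosed 1 h later for 24 h. Viability from Hoechst H-33342 and calcein-AM live staining, high-content imaging; bidirectional fit versus DMSO.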

[2] = CCTE_Shafer_MEA_dev_LDH: CCTE's Lactate Dehydrogenase Assay for Cytotoxicity in the Neural Network Formation Assay, Shafer Lab (AID 2284068; active means hit-call score of the fitted dose curve at least 0.9, where 1 is the maximum;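 further: exposure for twelve days from plating with re-dosing on DIV 5 and 9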)
In short: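 Cytotoxicity companion to network-formation recordings: rat cortical neurons received compound over 12 days of development, re-dosed at DIV 5 and 9 feeds. Viability was inferred from LDH enzyme activity relative to DMSO.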

[3] = UKN5_HCS_SBAD2_neurite_outgrowth: University of Konstanz (UKN) Leist Lab Neurite Outgrowth Assay in human iPSC-derived immature Dorsal Root Ganglia Neurons (UKN5) (AID 2284070); settings: actives raise or lower the signal
In short: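 SBAD2 neurons, 24 h compound treatment, calcein-AM neurite area via HCS imaging; DMSO baseline, gain or loss of signal.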

[4] = CCTE_Shafer_MEA_dev_AB: CCTE's Alamar Blue Assay for Cytotoxicity in the Neural Network Formation Assay, Shafer Lab (AID 2284083; active means hit-call score of the fitted dose curve at least 0.9, where 1 is the maximum;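 further: twelve days of exposure from plating with re-dosing on DIV 5 and 9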)
In short: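 Fluorescent resazurin reduction serves as the viability read-out, with DMSO as negative control and baseline. Cells were primary rat cortical neurons grown on MEA plates and dosed from day 0 to day 12, treatment renewed on DIV 5 and 9.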

[5] = CCTE_Shafer_MEA_acute_LDH: CCTE's Lactate Dehydrogenase Assay for Cytotoxicity in the Neural Acute Assay, Shafer Lab (AID 2284086; active means hit-call score of the fitted dose curve at least 0.9, where 1 is the maximum;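 further: active means LDH release rises above DMSO vehicle level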)
In short: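 Released lactate dehydrogenase, read at 490 nm, indicated cytotoxicity after acute 40-min compound treatment of rat cortical neuron networks grown on 48-well MEA plates.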

[6] = CCTE_Shafer_MEA_dev_correlation_coefficient_mean: CCTE's Neural Network Formation Assay for Mean Correlation Coefficient, Shafer Lab (AID 2284093);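 on AC50: well mean pairwise spike train correlation integrated as AUC over recording days 5 to 12; potency fitted for loss of correlation relative to DMSO vehicle wells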
In short: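 Read-out: well-mean correlation coefficient of spike trains between electrode pairs, collapsed over four recording days as trapezoidal area-under-the-curve. Developing rat cortical neuron networks grown on MEAs received test chemical continuously from plating.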

[7] = UKN2_HCS_IMR90_neural_migration: University of Konstanz (UKN) Leist Lab Neural Crest Cell Migration Assay in human induced IMR90 Pluripotent Stem Cells (UKN2) (AID 2284204); settings: actives raise or lower the signal
In short: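 iPSC-derived IMR90 neural crest cells on PLO/laminin/fibronectin were seeded around silicone stoppers; after stopper removal, migration in N2-S medium with EGF and FGF ran 24 h before 24 h chemical exposure. Calcein-AM/Hoechst high-content imaging; bidirectional fit versus DMSO.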

[8] = UKN4_HCS_LUHMES_neurite_outgrowth: University of Konstanz (UKN) Leist Lab Neurite Outgrowth Assay in human LUHMES cells (UKN4) (AID 2284206); settings: actives raise or lower the signal
In short: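 2-day-differentiated LUHMES, 24 h cpd exposure, live calcein-AM + H-33342 stain, HCS fluorescence imaging of neurite area; DMSO = baseline, bidirectional fit.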

[9] = TAMU_PeakParms_SingleDonor1434_Chronotropy: Texas A&M University (TAMU) 1.5-hr Human Induced Pluripotent Stem Cell (iPSC)-derived Cardiomyocytes Calcium (Ca+2) Flux Assay for Cardiotoxicity: Chronotropy (changes in peak frequency) (AID 2284217); settings: actives raise or lower the signal
In short: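 Beat frequency of single-donor iPSC cardiomyocytes was recorded through a calcium-sensitive dye 1.5 hours after exposure to four concentrations up to 100 uM. An EC05 point of departure was derived.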

[10] = CCTE_Shafer_MEA_acute_AB: CCTE's Alamar Blue Assay for Cytotoxicity in the Neural Acute Assay, Shafer Lab (AID 2284069; active means hit-call score of the fitted dose curve at least 0.9, where 1 is the maximum;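 further: active compounds lower the viability signal compared with DMSO wells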)
In short: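 Metabolic activity in chemically exposed rat cortical neurons (MEA cultures, day 13/15 post-plating) measured via CellTiter Blue resazurin reduction, 544/590 nm fluorescence; fitted relative to DMSO, with signal loss indicating reduced viability.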

[11] = IUF_NPC1b_proliferation_BrdU_72hr: Leibniz Research Institute for Environmental Medicine (IUF) 72-hour Neural Progenitor Cell Bromodeoxyuridine (BrdU) Proliferation Assay (NPC1b) (AID 2284207)
In short: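 hNPC spheres (primary, GW 16-19 fetal cortex), single sphere/well, EGF+FGF medium; 72 h compound, no renewal; BrdU pulse last 16 h; luminescent ELISA; activity vs DMSO baseline; growth-factor withdrawal as positive control.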

[12] = IUF_NPC1a_proliferation_area_72hr: Leibniz Research Institute for Environmental Medicine (IUF) 72-hour Neural Progenitor Cell Proliferation Area Assay (NPC1a) (AID 2284208)
In short: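 Spheres of 0.3 mm are plated singly in growth-factor medium and exposed from day 0. After three days at 37C and 5% CO2, sphere area is measured by phase contrast imaging, with activity referenced to DMSO.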

[13] = CCTE_Mundy_HCI_Cortical_Synap_Neur_Matur_NeuriteSpotCountPerNeuriteLength: CCTE's Synaptogenesis and Neurite Maturation Assay in rat cortical cells for Neurite Spot Count per Neurite Length, Mundy Lab (AID 2284210)
In short: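 Rat primary cortical cultures, glia arrested with AraC at DIV 5, were dosed with media change at DIV 7 and fixed at DIV 12. Synaptophysin puncta per MAP2-labelled neurite length were quantified by high-content imaging versus DMSO.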

[14] = CCTE_Mundy_HCI_Cortical_NOG_NeuriteCount: CCTE's Neurite Outgrowth Assay in rat cortical cells for Neurite Count, Mundy Lab (AID 2284212);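 further: cells fixed about two days after chemical exposure began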
In short: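 Neurite number per cell from high-content imaging of betaIII-tubulin immunostaining, with Hoechst nuclear counterstain.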

[15] = CCTE_Mundy_HCI_Cortical_NOG_NeuriteLength: CCTE's Neurite Outgrowth Assay in rat cortical cells for Neurite Length, Mundy Lab (AID 2284213);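 on AC50: neurites imaged about 48 to 50 h after chemical exposure began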
In short: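 Neurite length was read by high-content imaging of βIII-tubulin-labelled neurites in rat primary cortical cultures. Activity was fitted relative to DMSO.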

[16] = CCTE_Mundy_HCI_Cortical_Synap_Neur_Matur_NeuriteLength: CCTE's Synaptogenesis and Neurite Maturation Assay in rat cortical cells for Neurite Length, Mundy Lab (AID 2284214)
In short: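 Neurite length in rat primary cortical cultures is imaged after MAP2, synaptophysin and Hoechst staining. Dosing starts DIV 7, ending DIV 12; DMSO serves as negative control and baseline.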

[17] = CCTE_Mundy_HCI_Cortical_Synap_Neur_Matur_NeuriteSpotCountPerNeuron: CCTE's Synaptogenesis and Neurite Maturation Assay in rat cortical cells for Neurite Spot Count per Neuron Count, Mundy Lab (AID 2284215)
In short: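 Rat cortical primary cultures; AraC DIV 5 to arrest glia; dosing + media change DIV 7; fixed DIV 12. Anti-MAP2/anti-synaptophysin, Hoechst nuclei; HCI puncta count per neuron, positive fitting direction vs DMSO.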

[18] = CCTE_Mundy_HCI_Cortical_Synap_Neur_Matur_SynapseCount: CCTE's Synaptogenesis and Neurite Maturation Assay in rat cortical cells for Synapse Count, Mundy Lab (AID 2284218)
In short: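 Synapse count per neuron is measured in rat cortical neurons exposed to chemicals between DIV 7 and DIV 12, with glial growth arrested by AraC at DIV 5. Synaptophysin and MAP2 staining is imaged automatically; activity is fitted relative to DMSO.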

[19] = CCTE_Mundy_HCI_Cortical_Synap_Neur_Matur_BPCount: CCTE's Synaptogenesis and Neurite Maturation Assay in rat cortical cells for Branch Point Count, Mundy Lab (AID 2284211)
In short: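 Branch point number is quantified by automated imaging of fluorescently labelled neurites and synapses in rat primary cortical neurons exposed from DIV 7 to DIV 12. Activity is analysed relative to DMSO negative control.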

[20] = CCTE_Mundy_HCI_hN2_NOG_NeuriteLength: CCTE's Neurite Outgrowth Assay in human hN2 cells for Neurite Length, Mundy Lab (AID 2284220; active means hit-call score of the fitted dose curve at least 0.9, where 1 is the maximum)
In short: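 Using βIII-tubulin immunofluorescence and Hoechst nuclear counterstain, this component quantifies neurite length in hNP1-derived neurons.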

ClC1C(Cl)C(Cl)C(Cl)C(Cl)C1Cl (stereo not given)
outcome [1]: inactive
outcome [2]: inactive
outcome [3]: inactive
outcome [4]: inactive
outcome [5]: inactive
outcome [6]: inactive
outcome [7]: inactive
outcome [8]: inactive
AC50 [9]: 11.5 µM (active)

CCOCN(C(=O)CCl)c1c(C)cccc1CC
AC50 [9]: 4.73 µM (active)

O=C1c2ccccc2C(=O)N1SC(Cl)(Cl)Cl
AC50 [10]: 20 µM (active)
outcome [5]: inactive

CCC(C)Nc1c([N+](=O)[O-])cc(C(C)(C)C)cc1[N+](=O)[O-] (stereo not given)
outcome [10]: inactive

O=C(O)COc1ccc(Cl)cc1Cl
AC50 [2]: 15 µM (active)
outcome [4]: inactive
outcome [6]: inactive
outcome [7]: inactive
AC50 [11]: 50.1 µM (active)
outcome [12]: inactive
outcome [13]: inactive
outcome [14]: inactive
outcome [15]: inactive
outcome [16]: inactive
outcome [17]: inactive
outcome [18]: inactive

CC1(C)C(C=C(Cl)Cl)C1C(=O)OC(C#N)c1ccc(F)c(Oc2ccccc2)c1 (stereo not given)
AC50 [2]: 42.3 µM (active)
outcome [2]: inactive
outcome [10]: inactive
AC50 [4]: 64.4 µM (active)
outcome [4]: inactive
outcome [5]: inactive
AC50 [6]: 1.06 µM (active) and 8.22 µM (active) and 7.24 µM (active)
outcome [7]: inactive
AC50 [11]: 8.05 µM (active)
outcome [12]: inactive
AC50 [13]: 82.7 µM (active)
outcome [13]: inactive
AC50 [19]: 49.9 µM (active) and 15 µM (active)
AC50 [14]: 77.2 µM (active)
outcome [14]: inactive
AC50 [15]: 79.7 µM (active)
outcome [15]: inactive
AC50 [16]: 33.1 µM (active) and 2.98 µM (active)
AC50 [17]: 72 µM (active) and 15 µM (active)
AC50 [18]: 77.9 µM (active)
outcome [18]: inactive

Clc1ccccc1-c1nnc(-c2ccccc2Cl)nn1
outcome [10]: inactive
outcome [5]: inactive

O=S(=O)(O)C(F)(F)C(F)(F)C(F)(F)C(F)(F)C(F)(F)C(F)(F)C(F)(F)C(F)(F)F
AC50 [1]: 770 µM (active)
AC50 [2]: 16.4 µM (active)
outcome [2]: inactive
outcome [10]: inactive
AC50 [3]: 752 µM (active)
AC50 [4]: 50 µM (active)
AC50 [6]: 68.6 µM (active)
outcome [6]: inactive
AC50 [7]: 114 µM (active)
outcome [7]: inactive
AC50 [8]: 19.1 µM (active)
AC50 [11]: 12.6 µM (active)
outcome [11]: inactive
outcome [12]: inactive
outcome [13]: inactive
outcome [19]: inactive
outcome [14]: inactive
outcome [15]: inactive
outcome [16]: inactive
outcome [17]: inactive
outcome [18]: inactive

COP(=S)(OC)Oc1ccc(SC)c(C)c1
outcome [10]: inactive

CC(C)N(C(=O)COc1nnc(C(F)(F)F)s1)c1ccc(F)cc1
outcome [1]: inactive
AC50 [2]: 15 µM (active)
outcome [2]: inactive
outcome [3]: inactive
AC50 [4]: 7.79 µM (active)
outcome [4]: inactive
outcome [5]: inactive
AC50 [6]: 15 µM (active)
outcome [6]: inactive
outcome [7]: inactive
outcome [8]: inactive
outcome [11]: inactive
outcome [12]: inactive
outcome [13]: inactive
outcome [19]: inactive
outcome [14]: inactive
outcome [15]: inactive
outcome [16]: inactive
outcome [17]: inactive
outcome [18]: inactive

O=C(O)CCCOc1ccc(Cl)cc1Cl
outcome [10]: inactive
outcome [5]: inactive

Oc1cc(Cl)ccc1Oc1ccc(Cl)cc1Cl
AC50 [2]: 6.58 µM (active)
outcome [10]: inactive
AC50 [4]: 14.2 µM (active)
outcome [5]: inactive
AC50 [6]: 9.23 µM (active)

CNC(=O)/C=C(\C)OP(=O)(OC)OC
outcome [10]: inactive
outcome [5]: inactive

COP(=O)(OC)OC=C(Cl)Cl
AC50 [2]: 3.8 µM (active)
outcome [2]: inactive
AC50 [4]: 30.4 µM (active)
AC50 [6]: 0.656 µM (active)
outcome [6]: inactive
outcome [7]: inactive
outcome [11]: inactive
AC50 [12]: 14.2 µM (active)
outcome [13]: inactive
AC50 [19]: 49 µM (active)
outcome [19]: inactive
AC50 [14]: 77.3 µM (active)
outcome [14]: inactive
AC50 [15]: 57.5 µM (active)
outcome [15]: inactive
outcome [16]: inactive
AC50 [17]: 49 µM (active)
outcome [17]: inactive
AC50 [18]: 9.71 µM (active)
outcome [18]: inactive
outcome [20]: inactive
